This is an account of results in article PMC4336329 (PLoS ONE, 2015).

Hit rate of the full screen: of about 310,000 compounds, about 14,000 (4.5%) showed an effect of 50% or more. Effects have a minus sign here. What follows is part of a selection rich in strong results, with near analogues and random picks from the rest.
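Also: peak tail current of the secondary pulse compared with the same well before compound.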

The target in the assay is human ether-à-go-go-related gene (hERG) potassium channel (human, UniProt Q12809). Kind of assay: primary screen, population patch clamp on CHO cells stably expressing hERG; higher = less effect of the substance.
Chain of human ether-à-go-go-related gene (hERG) potassium channel (Q12809 whole entry, looked up): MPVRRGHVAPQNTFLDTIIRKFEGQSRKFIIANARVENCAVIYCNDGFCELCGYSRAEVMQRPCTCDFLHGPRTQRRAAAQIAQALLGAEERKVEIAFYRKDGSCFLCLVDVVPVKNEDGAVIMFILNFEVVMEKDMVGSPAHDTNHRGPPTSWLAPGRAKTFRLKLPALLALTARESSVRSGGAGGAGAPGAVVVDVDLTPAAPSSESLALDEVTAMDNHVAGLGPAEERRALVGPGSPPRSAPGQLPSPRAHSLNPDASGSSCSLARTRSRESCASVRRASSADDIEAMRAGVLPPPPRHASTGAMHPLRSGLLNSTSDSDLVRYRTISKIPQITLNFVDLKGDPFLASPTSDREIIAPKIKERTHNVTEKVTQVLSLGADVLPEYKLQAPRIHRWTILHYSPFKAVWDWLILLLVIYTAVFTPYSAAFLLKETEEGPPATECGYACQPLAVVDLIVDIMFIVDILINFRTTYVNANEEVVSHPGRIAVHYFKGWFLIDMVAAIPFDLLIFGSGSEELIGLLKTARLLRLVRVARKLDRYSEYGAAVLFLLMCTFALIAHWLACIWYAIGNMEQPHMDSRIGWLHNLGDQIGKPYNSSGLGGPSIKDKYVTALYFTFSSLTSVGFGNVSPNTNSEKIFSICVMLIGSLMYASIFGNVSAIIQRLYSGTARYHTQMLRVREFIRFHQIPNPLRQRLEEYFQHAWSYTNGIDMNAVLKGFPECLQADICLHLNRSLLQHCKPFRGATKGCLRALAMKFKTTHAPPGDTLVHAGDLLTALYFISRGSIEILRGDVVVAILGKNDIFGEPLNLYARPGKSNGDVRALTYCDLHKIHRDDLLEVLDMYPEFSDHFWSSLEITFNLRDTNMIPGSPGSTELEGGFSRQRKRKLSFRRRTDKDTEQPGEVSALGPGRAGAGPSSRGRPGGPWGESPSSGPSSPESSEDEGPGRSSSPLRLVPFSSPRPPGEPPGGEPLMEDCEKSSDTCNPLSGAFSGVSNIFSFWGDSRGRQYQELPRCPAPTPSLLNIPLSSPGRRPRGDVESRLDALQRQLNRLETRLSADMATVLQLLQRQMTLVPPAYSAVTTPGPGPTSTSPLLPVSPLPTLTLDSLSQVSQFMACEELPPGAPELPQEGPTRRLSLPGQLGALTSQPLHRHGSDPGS
With `CS(=O)(=O)Nc1ccc(C2=NN(C(=O)c3ccco3)C(c3ccc(F)cc3)C2)cc1` (stereo not shown), the “hERG current change (%, negative = inhibition) at 10uM” value is reported as -81.1%.

For the molecule `COc1cc(C)c(S(=O)(=O)Nc2ccccc2F)cc1C`, the “hERG current change (%, negative = inhibition) at 10uM” value turned out to be 6.11%.

Regarding `COC(=O)c1ccc(Cn2nnc3c(=O)[nH]c(C4CCN(S(=O)(=O)c5ccc(F)cc5)CC4)nc32)cc1`, the “hERG current change (%, negative = inhibition) at 10uM” value is -70.3%.

For `CCOC(=O)C1CCN(C(=O)c2cccc(S(=O)(=O)N3CCc4ccccc43)c2)CC1`, the “hERG current change (%, negative = inhibition) at 10uM” value is -56.4%.

On to `CC(=O)c1ccc(NC(=O)C2CCCN2S(=O)(=O)c2ccc(F)cc2)cc1` (stereo not shown), for which the “hERG current change (%, negative = inhibition) at 10uM” value is listed as -16.6%.

Take `CCOC(=O)C1CCN(S(=O)(=O)c2cc3c(cc2C)NC(=O)CO3)CC1`: the “hERG current change (%, negative = inhibition) at 10uM” value is -54.9%.

With `CCN(CC)C(=O)c1c(NC(=O)c2ccccc2)sc(C)c1C`, the “hERG current change (%, negative = inhibition) at 10uM” value is given as -6.01%.

On to `CCOC(=O)C1CCCN(C(=O)c2cccc(N3C(=O)c4ccccc4C3=O)c2)C1` (stereo not shown), for which the “hERG current change (%, negative = inhibition) at 10uM” value turned out to be -18.4%.

As to `Cc1ccc(C(=O)NCCc2ccccc2)cc1`, the “hERG current change (%, negative = inhibition) at 10uM” value is -1.2%.

`COc1cccc(CN2CCCC(C(=O)c3ccccc3SC)C2)c1O` (stereo not shown): the “hERG current change (%, negative = inhibition) at 10uM” value is reported as -77.5%.

Regarding `C=CC1CN(C(=O)OCC(Cl)(Cl)Cl)C2CC3c4ccc(OC)cc4NC3C3CC1C2CO3` (stereo not shown), the “hERG current change (%, negative = inhibition) at 10uM” value was -7.61%.

For `COc1ccccc1NC(=O)Nc1nc(CC(=O)Nc2cccc(F)c2)cs1`, the “hERG current change (%, negative = inhibition) at 10uM” value is on record as -3.26%.

As to `Cc1nc(Nc2ccc(Cl)cc2)c2oc3ccccc3c2n1`, the “hERG current change (%, negative = inhibition) at 10uM” value was 3.95%.

In the case of `CCOc1ccccc1Nc1nnc(SCC(=O)Nc2cc(C)on2)s1`, the “hERG current change (%, negative = inhibition) at 10uM” value is 6.14%.

On to `O=C(CSc1nc2ccccc2c(=O)[nH]1)N1CCN(c2ccccc2F)CC1`, for which the “hERG current change (%, negative = inhibition) at 10uM” value was 9.44%.

Turning to `CC1=Nc2ccccc2/C1=C/c1sc(=N)n(-c2nccs2)c1O`, the “hERG current change (%, negative = inhibition) at 10uM” value was 10.5%.

Take `Cc1ccc2nc(SCC(=O)Nc3ccc4c(c3)CCC4)[nH]c2c1`: the “hERG current change (%, negative = inhibition) at 10uM” value is listed as 8.84%.

Take `CCCN(CCC)Cc1c(C(=O)N/N=C/c2ccc(Br)cc2)nnn1-c1nonc1N`: the “hERG current change (%, negative = inhibition) at 10uM” value is reported as -15.3%.

For `CC(C)(CN1CCC(Cc2ccccc2)CC1)NS(=O)(=O)c1ccccc1.O=C(O)C(=O)O`, the “hERG current change (%, negative = inhibition) at 10uM” value is recorded as -60.8%.

With `Cc1ccc(C)c(OCC(=O)NCC(c2ccco2)N2CCCCC2)c1` (stereo not shown), the “hERG current change (%, negative = inhibition) at 10uM” value is -2.72%.

Regarding `COc1ccc(-c2ccc(/C=N/N3C(=O)C4C5C=CC(C6CC56)C4C3=O)o2)c([N+](=O)[O-])c1` (stereo not shown), the “hERG current change (%, negative = inhibition) at 10uM” value is -58.9%.

As for `CCc1nnc(NC(=O)CN2CCN(Cc3ccc(F)cc3)CC2)s1`, the “hERG current change (%, negative = inhibition) at 10uM” value is -13.6%.

For `O=C(Cn1nc(C(F)F)cc1C1CC1)N1CCCC1`, the “hERG current change (%, negative = inhibition) at 10uM” value is 1.61%.

Regarding `CCOC(=O)C1CCCN(c2c(C(=O)c3ccccc3)cnc3ccccc23)C1` (stereo not shown), the “hERG current change (%, negative = inhibition) at 10uM” value is reported as -26.5%.

In the case of `N=c1c2c(ncn1CCN1CCOCC1)Oc1cc(O)ccc1C2c1ccccc1` (stereo not shown), the “hERG current change (%, negative = inhibition) at 10uM” value is given as -42.9%.

For the molecule `COC(=O)Cc1cc(=O)oc2cc(O)ccc12`, the “hERG current change (%, negative = inhibition) at 10uM” value amounted to 5.29%.

Consider `COc1ccc([N+](=O)[O-])cc1N(CC(=O)N1CCN(Cc2ccccc2)CC1)S(C)(=O)=O`, for which the “hERG current change (%, negative = inhibition) at 10uM” value came out at 5.94%.

Regarding `COc1ccc(CCNC(=O)[C@@H](NC(=O)c2ccccc2F)C(C)C)cc1OC`, the “hERG current change (%, negative = inhibition) at 10uM” value is reported as -9.87%.

In the case of `COc1ccccc1NC(=O)Cn1nc(-c2ccncc2)nc1SCC(=O)NC1CCCC1`, the “hERG current change (%, negative = inhibition) at 10uM” value was -20.2%.

On to `CCOC(=O)c1c(NC(=O)C2=C(C)NC(=S)NC2c2ccc(CC)cc2)sc(C)c1C` (stereo not shown), for which the “hERG current change (%, negative = inhibition) at 10uM” value amounted to 7.47%.

For the molecule `O=C(CN(C(=O)CCC(=O)Nc1nccs1)c1ccc(F)cc1)NCc1ccc(F)cc1`, the “hERG current change (%, negative = inhibition) at 10uM” value turned out to be 16.8%.

Take `COc1ccc(C2C(C(=O)OCC(=O)Nc3ccc(C)cc3)CCC(=O)N2c2ccc(OC)cc2)cc1` (stereo not shown): the “hERG current change (%, negative = inhibition) at 10uM” value was -62.4%.

As for `CCOC(=O)N1CCN(S(=O)(=O)c2ccc(C(=O)N(CCN(C)C)c3nc4ccc(Cl)cc4s3)cc2)CC1.Cl`, the “hERG current change (%, negative = inhibition) at 10uM” value is -28.5%.

For `COc1ccc2[nH]c(C)c(CCNC(=S)Nc3ccccc3OC)c2c1`, the “hERG current change (%, negative = inhibition) at 10uM” value is 8.79%.

For `CC(=O)c1c(COC(=O)c2cccc(C)c2)nc2ccccc2[n+]1[O-]`, the “hERG current change (%, negative = inhibition) at 10uM” value was found to be -1.95%.

For the molecule `Cc1cc(C(=O)NCC(=O)OCC(=O)NCCc2ccccc2)ccc1[N+](=O)[O-]`, the “hERG current change (%, negative = inhibition) at 10uM” value is listed as -16.9%.

Turning to `COc1ccc(/C=N/N2C(=O)CN(C(=O)c3ccccc3)C2c2ccc(OC)cc2)cc1` (stereo not shown), the “hERG current change (%, negative = inhibition) at 10uM” value was -4.19%.

On to `Cc1ccc(SCc2cn3cccnc3n2)cc1`, for which the “hERG current change (%, negative = inhibition) at 10uM” value was 11.1%.

As to `CN(C)C(CNC(=O)CCCN1C(=O)c2cccc3cccc(c23)C1=O)c1ccccc1` (stereo not shown), the “hERG current change (%, negative = inhibition) at 10uM” value was -46.2%.

Take `CSc1nnnn1CCn1nnnc1SC`: the “hERG current change (%, negative = inhibition) at 10uM” value is 10.1%.

With `O=C(Nc1ccccc1NC(=O)NC1CCCCC1)NC1CCCCC1`, the “hERG current change (%, negative = inhibition) at 10uM” value amounted to 0.961%.

Turning to `COc1ccc(CN(C)C(=O)COC(=O)c2c(C)nn(-c3ccc(F)cc3)c2Cl)cc1`, the “hERG current change (%, negative = inhibition) at 10uM” value is -71.1%.

Regarding `COCCCNC(=O)c1cc(-c2cccnc2)nc2ccc(S(=O)(=O)N3CCCCCC3)cc12`, the “hERG current change (%, negative = inhibition) at 10uM” value is 30.6%.
